Source: PubChem (National Center for Advancing Translational Sciences (NCATS))
Shown are actives, neighbours in structure and some others; about 2.2% of the full set was active somewhere.
TrxR1 inh: inhibitors of rat thioredoxin reductase 1; O89049; recombinant rTrxR1, NADPH fluorescence consumption, selenite substrate; Potency, µM (highest dose often 114 µM), inactives show at the highest dose activity change, negative = inhibition, usual class: inhibitors; hit rate 1% among 390,000; AID 588453; also: potency is read from the fitted curve at half-maximal effect; % is scaled to controls: 0 for no effect and ±100 for the full control effect; nearly all actives have a fitted effect of over 65% in size
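Rat TrxR1 (90 nM in the dispensed reagent) was pre-reduced with 400 uM NADPH for 5 min at room temperature, then incubated with compound for 15 min. After 400 uM selenite was added, NADPH fluorescence (Ex 340/Em 450 nm) was followed for 8 min.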
BRCA1 expr act: BRCA1 expression activation | MCF7-BRCA1-FFLuc reporter, luminescence, 48 h; response scale: scaled: vehicle 0%, 10 µM genistein 100% | AID 624202 | hit rate 1.1% among 380,000 | Potency, µM (series often up to 46.1 µM), inactives show at the highest dose activation, hits mostly activators; also: potency is read from the fitted curve at half-maximal effect; nearly all actives have a fitted effect of over 80% in size
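Luminescence from a BRCA1-driven firefly luciferase in MCF7 cells was read after 48 h compound exposure at 37 C. Data normalized against DMSO and a 10microM genistein activation control, then curve-fitted across the titration.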
Giardia killer: kills Giardia lamblia; Giardia lamblia trophozoite viability; activity change, % at 7.66 µM, hits read low; hit rate 0.15% among 340,000; in the data active = activity change below about -80%; inconclusive = between about -30% and that limit;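 also: parasites exposed to compound for two days anaerobically before the ATP read; % is scaled to controls: 0 for no effect and ±100 for the full control effect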
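Each well holds 100 Giardia trophozoites and compound. After two days (48 hrs) at 37 deg C in anaerobic conditions, ATP is quantified by luminescence.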
TrxR1 substrate: substrates of rat thioredoxin reductase 1. Potency, µM (series often up to 114 µM), without a hit: at the highest dose activity change, negative = substrate turnover. O89049. purified TrxR1 substrate turnover, NADPH consumption readout. hit rate 0.01% among 390,000; also: potency is read from the fitted curve at half-maximal effect; % is scaled to controls: 0 for no effect and ±100 for the full control effect; nearly all actives have a fitted effect of over 50% in size
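Rat TrxR1, dispensed at 90 nM, was prereduced with 400 uM NADPH (final) for 5 min at ~22 deg C, then incubated with compound 15 min before 400 uM selenite. A first-read NADPH fluorescence drop versus no-compound background flagged substrates.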
IL2 activator: activators of IL-2. IL-2 activation reporter assay, cell-based qHTS; stimulated with anti-CD3/CD4/CD28 beads; in transgenic mouse T cells. activation, % (series mostly up to about 46 µM). hit rate 0.065% among 360,000; in the data active = activation above about 50%; inconclusive = mostly about 30% to 49%; also: 0% is about no effect
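Quantitative HTS in unstimulated transgenic mouse T cells, with memory T cells as non-tolerant control and PMA/ionomycin as tolerance-bypass control. Compound pretreatment lasted 60 minutes before 18 h bead stimulation; EGFP/DsRed fluorescence read.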
IDH1 R132H inh: blocks human mutant IDH1 R132H enzyme; hit rate 0.093% among 390,000; O75874; AID 602179; Potency, µM (titrated, usually from 76.6 µM), inactives show top-dose activity change, negative = inhibition, actives largely listed as inhibitors; IDH1-R132H enzyme, NADPH consumption, diaphorase/resazurin fluorescence; also: potency is read from the fitted curve at half-maximal effect; % is scaled to controls: 0 for no effect and ±100 for the full control effect; nearly all actives have a fitted effect of over 65% in size
Target sequence (O75874 whole entry R132H, stated change not applied): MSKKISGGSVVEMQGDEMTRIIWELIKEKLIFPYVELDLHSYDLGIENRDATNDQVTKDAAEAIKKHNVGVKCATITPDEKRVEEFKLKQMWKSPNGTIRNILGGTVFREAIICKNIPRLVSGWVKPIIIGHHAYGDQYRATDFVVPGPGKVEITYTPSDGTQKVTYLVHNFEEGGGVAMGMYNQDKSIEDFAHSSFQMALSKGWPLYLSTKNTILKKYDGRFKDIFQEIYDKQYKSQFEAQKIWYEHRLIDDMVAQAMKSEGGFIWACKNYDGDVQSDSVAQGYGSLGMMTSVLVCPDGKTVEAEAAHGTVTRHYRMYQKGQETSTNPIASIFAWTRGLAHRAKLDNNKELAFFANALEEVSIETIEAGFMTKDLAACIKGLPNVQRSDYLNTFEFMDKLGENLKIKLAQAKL
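IDH1-R132H (0.5 ug/mL dispensed) in pH 7.5 Tris buffer was preincubated 30 min with compound, then given a substrate mix of 0.016 mM NADPH and 2 mM alpha-KG for 80 min at room temperature; remaining NADPH was read by diaphorase/resazurin fluorescence.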
Numbers without * were called inactive; ? = inconclusive; / = not tested or not shown; ! = a repeat was not active; [ ] = dose if it differs, or a comment. Unless noted, calls follow the shape of the dose curve; as a rule, active = well fitted curve in the direction sought with a large enough effect; inconclusive = small, poorly fitted or top-dose-only effect, or another doubt; inactive = no such curve, though single readings can be large; an effect the other way counts as inactive or inconclusive.

SMILES	TrxR1 inh	BRCA1 expr act	Giardia killer	TrxR1 substrate	IL2 activator	IDH1 R132H inh
CCc1ccc(-c2nc(CN3CCC(C(=O)NCCc4ccc(Cl)cc4)CC3)c(C)o2)cc1	20.5%	/	/	0.1%	/	0.0%
Clc1ccc(-c2nc3ccccc3[nH]2)cn1	-0.7%	67.2%	-25.9	86.5%	-1.7	20.3%
COc1cccc(C(=O)Nc2cccc(SC)c2)c1	17.9%[57.1 µM]	12.6µM*	-5.0	-5.4%	-3.4	6.4%
Nc1c(Br)c(=O)[nH]c(=O)n1-c1ccc(F)cc1	39.8µM*	-2.3%	-17.4	-1.4%	0.4	-0.2%
COc1cc(/C=C/C(=O)O)ccc1O	-8.0%	29.9%	-1.1	-1.0%	-0.9	-2.0%
Cc1sc(NC(=O)/C=C/c2ccco2)c(C(=O)O)c1C	?	2.24µM*	-9.8	-12.0%	8.1	32.2%
Cn1cccc1C(=O)NCCc1ccccc1	15.2%	2.1%	-10.8	3.4%	-3.3	2.8%
CCN(Cc1ccncc1)Cc1c(O)ccc2cc(Br)ccc12	7.94µM*	-30.5%	14.1	8.6%[57.1 µM]	-0.4	6.4%
Cc1ccc2c(c1)CC1(CN2C)C(=O)OC(C)(C)OC1=O	20µM*!	25.9%	14.8	1.9%	-0.2	11.0%
O=C(NCCc1ccccc1)/C(=N\O)c1ccccc1	-1.1%	1.26µM*	11.5	-6.0%	-0.5	-1.8%
Cc1cccc(NC(=O)C2C3CCCCC32)c1 (configuration not stated)	13.3%	10µM*	-6.0	-3.5%	0.0	8.6%
O=C(Nc1nc2c(F)cc(F)cc2s1)c1ccc([N+](=O)[O-])o1	1.3%[57.1 µM]	-26.2%	-86.2*	-11.2%	-1.1	1.5%
COc1ccc(NC(=O)c2cccnn2)cc1	27.1%	12.6µM*	-2.3	10.9%	-4.6	10.9%
COc1ccc(/C(N)=N/OC(=O)CCc2ccccc2)cc1OC	3.5%	58.1%	-3.4	-1.8%	-0.1	0.1%
Cc1cc(-c2ccc(C)c(S(=O)(=O)Nc3cccc(C#N)c3)c2)on1	21.7%[57.1 µM]	/	/	1.6%[57.1 µM]	/	-3.4%
Cc1ccc(NC(=O)C2CCN(C(=O)NC3CCCCC3)CC2)cc1Cl	11.3%[57.1 µM]	-1.4%	-12.4	8.6%[57.1 µM]	1.2	2.1%
C=CCn1c(SCC(C)=O)nc2scc(-c3ccco3)c2c1=O	?	-1.8%	-15.3	4.0%	-0.7	-5.8%
O=C(CC(c1cccs1)N1Cc2ccccc2C1=O)Nc1cccc(F)c1 (configuration not stated)	4.7%	1.9%	/	-0.1%	/	21.6%
O=C(OCc1ccc([N+](=O)[O-])cc1Cl)c1cnccn1	22.4µM*	-25.1%	4.8	4.7%	-0.7	-9.2%
Cc1ccc(NC(=S)c2ccccc2)cc1	4.9%[57.1 µM]	1.26µM*	-10.9	8.5%[57.1 µM]	2.2	1.1%
CC(C)c1ccc(NC(=O)c2ccc(=O)n(Cc3ccccc3)c2)cc1	4.2%[57.1 µM]	/	/	-0.8%[57.1 µM]	/	35.3%
Cc1nn2c(-c3ccccc3)ccnc2c1-c1ccccc1	17.0%	7.08µM*	3.1	-0.6%	2.9	4.0%
CN(C)CCN(C(=O)c1cccs1)c1nc2cc3c(cc2s1)OCCO3	5.8%	11.2µM*	6.0	-5.9%	1.0	6.3%
Cc1ccnc(NC(c2ccccc2)c2ccc3cccnc3c2O)c1 (configuration not stated)	-76.7%[57.1 µM]	-89.3%	?	9.3%[57.1 µM]	-0.6	-0.6%
CN(C)c1cccc2c(/C=N/O)ccc(N(C)C)c12	4.7%[57.1 µM]	0.4%	10.4	0.5%[57.1 µM]	1.7	8.9%
Cc1ccc(NC(=O)NCCc2c(C)nn(C)c2C)c(Cl)c1	15.2%[57.1 µM]	0.0%	/	5.6%[57.1 µM]	/	-0.8%
Cc1ccc(CC(=O)Nc2ncc([N+](=O)[O-])s2)cc1	-10.4%	?	-91.5*	-3.8%	-3.8	-0.8%
O=C(CCC(=O)N1CCN(c2ccccc2F)CC1)c1ccc(Cl)s1	4.1%	-2.8%	-8.9	-5.0%	0.4	0.8%
COc1cccc(NC(=O)c2ccc(NC(=O)C(C)(C)C)cc2)c1	-7.8%	3.98µM*	7.6	-7.4%	0.4	4.3%
